Reference: ChEMBL document CHEMBL3988442, “University of Dundee, Small-Polar-MMV Screening Library” (2021)
Screen size: about 38,000 compounds; about 1,200 (3.2%) showed an effect of 50% or more. The median lay at about -58%. The sample as a whole holds a higher share of strong results than the screen did.

The molecules below were run on Plasmodium falciparum (assay: Calibr Malaria Delayed Death Assay SOP). Details: concentration 4.99e-06 (unit not given; other assays of the set use mol/L).
Format: functional, organism-based
Design: scale not given: in the data most compounds retested in dose-response had high values
`c1ccc(OCc2nc(CNCCn3cccn3)cs2)cc1` was tested, and the “Percent Effect” value was 20.38%.
With `Cc1c[nH]c(CN2CCOC(c3ccc(Cl)c(Cl)c3)C2)c(C)c1=O` (configuration not stated) the “Percent Effect” value was -31.43%.
For `c1cncc(CN2CCCC3(COCCN(c4cncnc4)C3)C2)c1` (configuration not stated), the “Percent Effect” value was -38.46%.
In the case of `COCCCN1CCCN(C(C)C(=O)Nc2cccc(I)c2)CC1` (configuration not stated), the “Percent Effect” value is reported as 89.66%.
`Cc1cc(CN(C)C2CCCN(Cc3noc(C)n3)C2)no1` (configuration not stated) was tested, and the “Percent Effect” value was -96.62%.
With `N#Cc1cnc2c(F)cc(F)cc2c1NC1CCN(CC(N)=O)CC1` the “Percent Effect” value was -21.61%.
In the case of `CN(CCO)CC1COCCN1C(=O)C1(c2cccs2)CCCC1.O=CO` (configuration not stated), the “Percent Effect” value is reported as 45.51%.
In the case of `CN1CCC(N(C)C[C@H]2CC[C@@H](Cc3ccc4occc4c3)O2)CC1`, the “Percent Effect” value is reported as 85.36%.
`Cc1occc1-c1nnc2n1NC(N)=C(C#N)S2` was tested, and the “Percent Effect” value was -74.61%.
For `CSCCC(NC(=O)c1nc(SC)ncc1Cl)C(=O)O` (configuration not stated), the “Percent Effect” value was -13.47%.
For `CC1CCCN(C(=O)CNC(=O)c2ccoc2)C1` (configuration not stated), the “Percent Effect” value was -96.13%.
`COc1ccc(C(N)=O)cc1NCc1ncc(-c2cccs2)o1` was tested, and the “Percent Effect” value was -57.49%.
`Cc1cccc(CN2CCC(NS(C)(=O)=O)CC2)n1` was tested, and the “Percent Effect” value was -83.22%.
For `Cc1csc(CN(C)C(C)C(=O)N2CCc3ccccc3C2)n1` (configuration not stated), the “Percent Effect” value was -122.6%.
With `Cc1ccc2c(c1)C1(CCNCC1)CC2NC(C)C.Cl.Cl` (configuration not stated) the “Percent Effect” value was -38.07%.
With `COCC(=O)NCC[C@H]1CC(C)(C)Oc2ccccc21` the “Percent Effect” value was -148.4%.
`Cn1cccc1C(=O)NCc1cn2c(n1)CN(CC1CCOCC1)CC2.O=C(O)C(F)(F)F` was tested, and the “Percent Effect” value was -71.57%.
`CC(NCCN1CCC(N(C)C)CC1)c1ccc(Cl)s1` (configuration not stated) was tested, and the “Percent Effect” value was 74.67%.
For `CCCc1nc(N2CCSCC2)c2c(n1)c(C)nn2CC`, the “Percent Effect” value was -63.17%.
With `Cc1cc(F)ccc1CN1CCCC(O)(CN2CCCC2)C1` (configuration not stated) the “Percent Effect” value was 66.53%.
In the case of `Cc1cnn(CC(C)NCc2nc(-c3cccs3)no2)c1` (configuration not stated), the “Percent Effect” value is reported as -78.64%.
In the case of `CCn1ccc(-c2nnc(SCC(=O)NCC(C)C)n2CC)n1`, the “Percent Effect” value is reported as -143.1%.
`O=c1c(CN2CCCCCC2)coc(O)c1CN1CCOCC1` was tested, and the “Percent Effect” value was -41.33%.
`CC(C)c1cc(C(=O)NC2CCN(CC(N)=O)CC2)nn1C(C)(C)C` was tested, and the “Percent Effect” value was -153%.
`CCC(=O)N1CCC2(CC1)CC(NC(=O)N(C)C)c1cc(C)ccc12` (configuration not stated) was tested, and the “Percent Effect” value was -96.24%.
In the case of `Cn1ccnc1CN1CCCC2(CCN(CC3CCCO3)CC2)C1.O=C(O)C(F)(F)F.O=C(O)C(F)(F)F` (configuration not stated), the “Percent Effect” value is reported as 15.47%.
For `CC/C=C(/C)C(=O)NCCc1csc(N2CCCC2)n1`, the “Percent Effect” value was 23.92%.
`NC(=O)C1CCN(c2ccc(C(=O)N3CCc4ccccc43)cn2)C1` (configuration not stated) was tested, and the “Percent Effect” value was -37.49%.
For `CN(Cc1ccccc1)c1ncccc1CNC1CCSCC1`, the “Percent Effect” value was 25.77%.
For `Cc1ccc(C(C(=O)O)N(C)CCN2CCOCC2)c(F)c1` (configuration not stated), the “Percent Effect” value was -35.14%.
For `Cc1cccc(CN(Cc2cccnc2)C2CC(C)(C)NC(C)(C)C2)n1.O=C(O)CC(O)(CC(=O)O)C(=O)O`, the “Percent Effect” value was 40.19%.
`Nc1cc(C(=O)NC2CCCN(CCCc3ccccc3)C2)ccn1` (configuration not stated) was tested, and the “Percent Effect” value was -86.42%.
`Cc1nc2c(c(N(C)C)n1)CCN(C(=O)c1ccc(N)nc1)C2` was tested, and the “Percent Effect” value was -40.57%.
For `Cc1cnccc1N1CCN(C[C@]2(O)CCCN3CCCC[C@@H]32)CC1`, the “Percent Effect” value was 73.88%.
With `Cc1ccc2c(c1)C1(CCNCC1)CC2OCC1CC1` (configuration not stated) the “Percent Effect” value was 44.42%.
With `O=C(O)C(F)(F)F.O=C(O)C(F)(F)F.O=C(O)C(F)(F)F.c1cnc(N2CCN(C3CCC[C@@H]4CN(CC5CC5)C[C@H]34)CC2)nc1` (some centres not stated) the “Percent Effect” value was 48.04%.
For `c1ccc(C(OCCNC2CCc3ncnn3C2)c2ccccc2)cc1` (configuration not stated), the “Percent Effect” value was 43.54%.
For `CC(C(=O)NCC1CCCCC1)S(=O)(=O)Cc1csc(-c2cccs2)n1` (configuration not stated), the “Percent Effect” value was -110.5%.
In the case of `CCCc1ccc(C(=O)N2CCc3c(nc(C)nc3N(C)C)C2)cc1`, the “Percent Effect” value is reported as -63.88%.
`C[C@H]1C[C@@H]2CCN(C(=O)c3cnccn3)C[C@H]2O1` was tested, and the “Percent Effect” value was -123.8%.
For `Cc1ccccc1CCC1CCCN(C(=O)Cc2cc(=O)[nH]c(N)n2)C1` (configuration not stated), the “Percent Effect” value was -123.2%.
`CN(Cc1ccncc1)CC1CCCN(CCc2ccc(Cl)cc2)C1` (configuration not stated) was tested, and the “Percent Effect” value was -30.31%.
For `CC1(C)CC(=O)c2cnc3nc(N4CCCCC4)nc(O)c3c2C1`, the “Percent Effect” value was -100.7%.
For `CS(=O)(=O)CCCNC1(c2ccc(Br)cc2)CCC1`, the “Percent Effect” value was 77.64%.
For `Cc1cc(C)n(CC(=O)N(CC2CN(C)CCO2)c2nccs2)n1` (configuration not stated), the “Percent Effect” value was -86.12%.
In the case of `N#CCCNC(=O)c1ccn(-c2ccc3ccccn23)n1`, the “Percent Effect” value is reported as -51.94%.
For `CCNc1nc(C)c(C(=O)N(C)Cc2nc(CC)no2)s1`, the “Percent Effect” value was -30.42%.
With `CCN(C(=O)CN1CCCC1Cc1ccccc1)c1ccccc1` (configuration not stated) the “Percent Effect” value was 59.02%.
With `C=C(C)CN1CCC(NC(=O)Nc2ccc(F)c(C(N)=O)c2)CC1` the “Percent Effect” value was -90.89%.
`CNc1cc(C)nc(N2C[C@@H](C(=O)O)[C@H](C3CC3)C2)n1` was tested, and the “Percent Effect” value was -82.68%.
`Cc1cccc(C(C)C)c1NC(=O)NCCN(C(C)C)C(C)C` was tested, and the “Percent Effect” value was 37.4%.
In the case of `COc1ccc(CN2CCN(CCn3ccnc3)CC2)cc1F`, the “Percent Effect” value is reported as -77.09%.
With `COc1ccccc1-c1ncc(CN2CCCC[C@H](N(C)C)C2)s1` the “Percent Effect” value was 69.91%.
For `CN(CCCOc1ccccc1Cl)C(=O)CN1CCCCCC1=O`, the “Percent Effect” value was -111.3%.
`Cc1ccc2[nH]c(CN3CC[C@@H](N4CCN(C)CC4)[C@H](O)C3)c(C)c2c1` was tested, and the “Percent Effect” value was -45.01%.
In the case of `CN(Cc1ncc(C(C)(C)C)o1)CC1CCCN1c1cccnn1` (configuration not stated), the “Percent Effect” value is reported as 79.78%.
In the case of `CNC1CCN(C2CCN(c3ccc(-c4ccco4)cc3)CC2)CC1`, the “Percent Effect” value is reported as 85.81%.
In the case of `O=S1(=O)CCN2C(=N1)Oc1ccc(S(=O)(=O)N3CCCC3)cc12`, the “Percent Effect” value is reported as -88.45%.
For `COc1cccc([C@@H]2CCN(Cc3ccc4ccccc4n3)C[C@H]2O)c1`, the “Percent Effect” value was -19.61%.
`CSCc1cc(F)ccc1CNCc1ncc[nH]1` was tested, and the “Percent Effect” value was -2.338%.
With `Cc1nnc(N2CC[C@@H](OCC3CC3)[C@@H](Cc3ccccc3)C2)s1.O=C(O)C(F)(F)F` the “Percent Effect” value was 84.3%.
In the case of `COc1ccsc1C(=O)NCCN1CCOCC1`, the “Percent Effect” value is reported as -115.8%.
For `CCc1ncc2c(n1)CN(c1nccc(C3CCCC3)n1)C2`, the “Percent Effect” value was -48.7%.
In the case of `Cn1[nH]c(Br)c2/c(=N\CCN)ncnc1-2`, the “Percent Effect” value is reported as -80.01%.
`Cc1ccc(F)c(S(=O)(=O)NCCc2nnc[nH]2)c1` was tested, and the “Percent Effect” value was -33.36%.
In the case of `O=C(NCc1cccnc1)C1=NN(c2ccccc2)C(=O)CN1`, the “Percent Effect” value is reported as 39.33%.
`CCn1cc(CNC2CCN(c3cccc(Cl)c3)C2)cn1` (configuration not stated) was tested, and the “Percent Effect” value was 17.81%.
With `CC(C)(C)C(=O)N1C[C@H](c2ccsc2)[C@H]2CN(Cc3cccs3)CC[C@H]21.Cl` the “Percent Effect” value was 27.72%.
`CCOC1COC2(CCN(Cc3cccc(C)n3)CC2)C1.O=C(O)C(F)(F)F` (configuration not stated) was tested, and the “Percent Effect” value was -37.49%.
With `COc1ccccc1OCCN(C)c1cc(C)nc(N)n1` the “Percent Effect” value was 69.29%.
For `Cc1cnn(CCCNC(=O)NCCS(=O)(=O)Nc2ccccc2)c1`, the “Percent Effect” value was -111.9%.
`Cc1cc(C(C)(O)CNC(=O)CCOCC(C)C)c(C)o1` (configuration not stated) was tested, and the “Percent Effect” value was -34.27%.
For `CCCN(CCC)C(=O)c1cnn(C)c1C`, the “Percent Effect” value was -133.3%.
`CN(C)C(=O)CC1CC2(CCN(Cc3cccs3)CC2)c2ccccc21.O=C(O)C(F)(F)F` (configuration not stated) was tested, and the “Percent Effect” value was 22.44%.
In the case of `O=C(c1cnc2ccc(Cl)cc2c1NCc1ccco1)N1CCCCC1`, the “Percent Effect” value is reported as -150.7%.
`Cn1cc(N2CCCC(NCc3cccc4c3OCCCO4)C2)cn1` (configuration not stated) was tested, and the “Percent Effect” value was -37.41%.
In the case of `CN(C)c1ncccc1CNCc1ccc(N2CCOCC2)cc1`, the “Percent Effect” value is reported as -64.22%.
With `CC(C)c1nccn1C1CCCN(C(=O)c2nccnc2N)C1` (configuration not stated) the “Percent Effect” value was -27.69%.
`COc1ccc(Cn2nnnc2SCC2CCCN(C)C2)cc1` (configuration not stated) was tested, and the “Percent Effect” value was 58.9%.
In the case of `CN(C)CC(C)(O)CNC(=O)Nc1sc2ccccc2c1Cl` (configuration not stated), the “Percent Effect” value is reported as 61%.
With `CCN1CCC(CNC(=O)NCc2cc(-c3ccc(C)cc3)no2)C1` (configuration not stated) the “Percent Effect” value was -139.2%.
With `CNc1c(NCc2ccco2)c(=O)c1=O` the “Percent Effect” value was -69.06%.
`Cc1cnn(CCNCc2ccc(OCc3cscn3)cc2)c1` was tested, and the “Percent Effect” value was -21.22%.
With `CCN1CCN(C2CCN(Cc3nnc(C4CC4)o3)CC2)C1=O` the “Percent Effect” value was -106.8%.
In the case of `CO[C@@H]1CCN(c2ncc(F)cn2)[C@@H]2CN(Cc3cccnc3)C[C@@H]21.O=C(O)C(F)(F)F.O=C(O)C(F)(F)F.O=C(O)C(F)(F)F`, the “Percent Effect” value is reported as -59.6%.
For `Cc1ccc(-c2nc(CN3CCCC(Cn4cncn4)C3)co2)cc1` (configuration not stated), the “Percent Effect” value was -95.97%.
With `Cc1nc(CN2CCCC(NCc3ccc4ccccc4c3)C2)no1` (configuration not stated) the “Percent Effect” value was -12.45%.
With `CC(C)(C)OC(=O)N1CCN(c2nnc(Br)s2)CC1` the “Percent Effect” value was -125.7%.
For `Fc1ccc(-n2cccn2)c(CN2CCCCC2CCn2ccnc2)c1` (configuration not stated), the “Percent Effect” value was 3.883%.
For `CCN1CCN(c2ccc(F)cc2C(C)NCc2ccncc2)CC1` (configuration not stated), the “Percent Effect” value was 71.8%.
`c1cc(-c2cnccn2)cc(-c2ccn(CCCN3CCCCC3)n2)c1` was tested, and the “Percent Effect” value was 18.71%.
For `COc1cccc(CCC2CCCN(C(=O)c3ccccn3)C2)c1` (configuration not stated), the “Percent Effect” value was -27.65%.
With `Cc1nn(CC(=O)N2CCN(Cc3cnn(C)c3C)CC2)cc1Cl` the “Percent Effect” value was -81.13%.
In the case of `Cn1nc(CN2CCCCC(N)C2)c2c(Cl)cccc21` (configuration not stated), the “Percent Effect” value is reported as 65.71%.
In the case of `COc1ccc(C(C)NCc2ccnn2C)cc1Cn1cccn1` (configuration not stated), the “Percent Effect” value is reported as -53.25%.
`Cn1cc(CNC(=O)C2CCCN(Cc3cccc(F)c3)C2)cn1` (configuration not stated) was tested, and the “Percent Effect” value was -63.48%.
`CCN1CCN(C2CCN(CCOc3ccc(F)cc3)CC2)C1=O` was tested, and the “Percent Effect” value was -7.395%.
With `Cc1nn(C)c(C)c1CN(C)C(C(=O)O)c1ccc(F)cc1F` (configuration not stated) the “Percent Effect” value was -28.09%.
With `COc1ccc(F)c(CN2CCCC(O)(CNCc3ncc[nH]3)C2=O)c1` (configuration not stated) the “Percent Effect” value was -101.4%.
In the case of `Cn1ccnc1CN1CCCC(CCc2ccc(F)c(F)c2)C1` (configuration not stated), the “Percent Effect” value is reported as 73.33%.
`O=S(=O)(CCCN1CCCC1Cn1cncn1)c1ccccc1` (configuration not stated) was tested, and the “Percent Effect” value was -135.1%.
With `NCc1ccnc(Oc2ccccc2)c1` the “Percent Effect” value was -83.78%.
